# Where “and” joins values, the source holds several entries; their conditions need not be identical. Identical values can stand only once. Hit rate of the full screen: of about 6,400 compounds, about 610 (9.5%) were called active. Cut-off read from the data, not from the text of the source: active = activity change below about -70%; inconclusive = no clear call, values can overlap the other calls; inactive = above that. The list comes from a sample in which actives are over-represented; it also holds similar structures and randomly drawn compounds. Where a structure was tested more than once in an assay, its records may differ in their call.
# Test: T. gondii ME49Luc in HeLa cells, luciferase assay, 72 h, no IFN-y (AID 1259421)
# Details: stronger effect = lower value, concentration not given here
row,SMILES,"activity change, negative = inhibition"
1,OCCN1CCN(CC/C=C2/c3ccccc3Sc3ccc(Cl)cc32)CC1,-82.3% (active)
2,CC(=O)NCC(=O)N1[C@@H]2CC[C@H]1c1ccc(Nc3ncc(C(F)(F)F)c(NC4CCC4)n3)cc12,-73.8% (active)
3,CC(C)(N)C(=O)N[C@H](COCc1ccccc1)C(=O)N1CCC2(CC1)CN(S(C)(=O)=O)c1ccccc12,5.12% (inactive)
4,COC(=O)Nc1ccc(-c2nc(N3CCOCC3)c3cnn(C4CCN(C(=O)OC)CC4)c3n2)cc1,21.2% (inactive)
5,FC(F)(F)C(F)(F)C(F)(F)C(F)(F)C(F)(F)C(F)(F)C(F)(F)C(F)(F)Br,2.95% (inactive)
6,NC(=O)CCCCn1ccc(NC(N)=NCC(F)(F)F)n1,4.57% (inactive) and 3.01% (inactive)
7,O=c1cc(-c2ccccc2O)oc2cc(O)ccc12,190% (inactive)
8,Cc1cccc(-c2[nH]c(C(C)(C)C)nc2-c2ccc3nccnc3c2)n1,-81% (active)
9,CC(C)[N+]1(C)C2CCC1CC(OC(=O)C(CO)c1ccccc1)C2 (stereo not drawn),0.0846% (inactive)
10,COCC(=O)O[C@]1(CCN(C)CCCc2nc3ccccc3[nH]2)CCc2cc(F)ccc2[C@@H]1C(C)C,-74.4% (active) and -72.6% (active)
11,COc1ccc(-c2cc3c(C)nc(N)nc3n(C3CCC(OCCO)CC3)c2=O)cn1 (stereo not drawn),-79.8% (active)
12,CCOC(=O)Nc1c[n+](N2CCOCC2)no1,8.47% (inactive)
13,COC(=O)C[C@](O)(CCCC(C)(C)O)C(=O)O[C@@H]1C(OC)=C[C@]23CCCN2CCc2cc4c(cc2[C@H]13)OCO4,-83.4% (active) and -83.9% (active) and -85.7% (active)
14,COc1cc2c(cc1OC)C(C(C(=O)N(CCc1ccc(OC)c(OC)c1OC)CCc1ccc(OC)c(OC)c1OC)c1ccccc1)=NCC2 (stereo not drawn),23.5% (inactive)
15,CC1=C(CC(=O)O)c2cc(F)ccc2/C1=C\c1ccc(S(C)=O)cc1 (stereo not drawn),13.1% (inactive) and -5% (inactive)
16,CC(C)(Oc1ccc(Cl)cc1)C(=O)N1CSCC1C(=O)O (stereo not drawn),19% (inactive)
17,c1cnc(SCc2cccnc2)nc1,15.1% (inactive)
18,CC(=O)NS(=O)(=O)c1ccc(NC(=O)c2ccccc2C(=O)O)cc1,1.07% (inactive)
19,O=C(CCCN1CCC(O)(c2cccc(C(F)(F)F)c2)CC1)c1ccc(F)cc1,30.3% (inactive)
20,O=C(O)CSc1nnc(Br)n1-c1ccc(C2CC2)c2ccccc12,0.38% (inactive)
21,CC(=C(CCOP(=O)(O)O)SC(=O)c1ccccc1)N(C=O)Cc1cnc(C)nc1N,-0.0808% (inactive)
22,COc1cc2c(cc1OC)CN(CCc1ccc(NC(=O)c3cccc4c(=O)c5cccc(OC)c5[nH]c34)cc1)CC2,-79.7% (active)
23,Cc1ccc(NC(=O)C(C)C)cc1C1CCN(Cc2ccc(Oc3ccc(F)c(F)c3)cc2)CC1,-59.6% (inactive)

row,SMILES,"activity change, negative = inhibition"
1,CCOC(=O)[C@H](CCc1ccccc1)N[C@H]1CCCN2CCC[C@H](C(=O)O)N2C1=O,-4.74% (inactive)
2,COc1cc2c(cc1OC)Cc1cc(OC)c(OC)cc1Cc1cc(OC)c(OC)cc1C2,6.34% (inactive)
3,Cc1c(-c2ccc(O)cc2)n(Cc2ccc(OCCN3CCCCCC3)cc2)c2ccc(O)cc12,-80.5% (active)
4,CN(C)CCCc1cc(C(=O)Nc2ccc(-c3ccncc3)cc2)ccc1O,4.74% (inactive)
5,CC/C(=C(\c1ccccc1)c1ccc(OCCN(C)C)cc1)c1ccccc1,13.1% (inactive) and -14.7% (inactive) and -6.44% (inactive)
6,C=C[C@@](C)(O)CCC1C(=C)CCC2[C@@](C)(CO)CCC[C@]12C (stereo partly drawn),13.4% (inactive)
7,c1ccc(Cn2c(N3CCNCC3)nc3ccccc32)cc1,6.11% (inactive)
8,CC(=O)Nc1ccc(C(=O)Nc2ccccc2N)cc1,31.2% (inactive) and 45.5% (inactive)
9,CC1(C)CCC(C)(C)c2cc(Cn3cccn3)c(/C=C/c3ccc(C(=O)O)cc3)cc21,15.2% (inactive)
10,Clc1ccc(CO/N=C(\Cn2ccnc2)c2ccc(Cl)cc2Cl)c(Cl)c1,-81.5% (active) and 40% (inactive)
11,CCCCC#Cc1nc(NC)c2ncn(C3OC(CO)C(O)C3O)c2n1 (stereo not drawn),-3.28% (inactive)
12,CCCCN(Cc1ccc(C(=O)NO)cc1)C(=O)Nc1ccccc1,-84.4% (active)
13,COC[C@@H](c1ccc(C(F)(F)F)cc1)N1CCN(C2(C)CCN(C(=O)c3c(C)ncnc3C)CC2)C[C@@H]1C,5.59% (inactive)
14,O=c1[nH]c(=O)n([C@H]2CC(O)[C@@H](CO)O2)cc1/C=C/Br (stereo partly drawn),8.12% (inactive)
15,COC(=O)C[C@H]1C(C)(C)C(=O)[C@@H]2CC3=C4CC(=O)O[C@@H](c5ccoc5)[C@]4(C)CCC3[C@@]1(C)C2=O (stereo partly drawn),-15.9% (inactive)
16,CC1(C)C(=O)NC2=C1C(=O)C(=O)c1ccccc12,-90% (active)
17,Cc1cc(Cn2cnc3c2C[C@@H](C(=O)O)N(C(=O)C(c2ccccc2)c2ccccc2)C3)ccc1N(C)C,25.4% (inactive)
18,COc1cc(Br)c(Nc2nc(-c3c(C)nc4ncccn34)cs2)c(Br)c1,13.9% (inactive)
19,CC(C)(O)[C@H]1CC[C@@](C)([C@H]2[C@@H](O)C[C@@]3(C)[C@@H]4C[C@H](O[C@@H]5O[C@H](CO)[C@@H](O)[C@H](O)[C@H]5O)[C@H]5C(C)(C)[C@@H](O[C@@H]6OC[C@@H](O)[C@H](O)[C@H]6O)CC[C@@]56C[C@@]46CC[C@]23C)O1,3% (inactive)
20,CN(C)C(=O)Nc1cccc(-c2ccc(N(C)C)cc2)c1,27.1% (inactive)
21,COc1cc(N)c(Cl)cc1C(=O)N[C@@H]1CCN(CCCOc2ccc(F)cc2)C[C@@H]1OC,6.27% (inactive)
22,CN1C[C@@H]2c3ccccc3Oc3ccc(Cl)cc3[C@H]2C1,14.2% (inactive)
23,CN(C)c1cc(NC(=O)CNC(C)(C)C)c(O)c2c1C[C@H]1C[C@H]3[C@H](N(C)C)C(=O)C(C(N)=O)C(=O)[C@@]3(O)C(=O)C1C2=O (stereo partly drawn),5.81% (inactive)

row,SMILES,"activity change, negative = inhibition"
1,Cc1[nH]c(/C=C2\C(=O)Nc3ccc(S(=O)(=O)Cc4c(Cl)cccc4Cl)cc32)c(C)c1C(=O)N1CCC[C@@H]1CN1CCCC1,-78.2% (active) and -84% (active) and -67.3% (inactive)
2,CCN(CC)CCC(=O)N1c2ccccc2Sc2ccc(Cl)cc21,17.9% (inactive)
3,O=C1NC(=O)c2cc(Nc3ccccc3)c(Nc3ccccc3)cc21,7.82% (inactive)
4,C[C@H](NC(=O)c1sccc1OCc1ccc(Cl)cc1)c1ccccc1,28.7% (inactive)
5,CC(C)NC[C@@H](O)c1ccc(NS(C)(=O)=O)cc1,2.38% (inactive)
6,N[C@@H](C(=O)O)[C@@H](OCc1ccccc1)C(=O)O (racemic),8.74% (inactive)
7,Cc1nc(NC(=O)N2CCC[C@H]2C(N)=O)sc1-c1csc(C(C)(C)C)n1,17.5% (inactive)
8,CN(C)CC/C=C1/c2ccccc2COc2ccccc21,-63.2% (inactive) and 23.5% (inactive) and 10.1% (inactive)
9,O=C(O)c1cc(=O)c2ccccc2[nH]1,7.07% (inactive)
10,CC(=O)O[C@H]1C[C@@H](O)C(C)(C)C2C[C@@H](OC(C)=O)[C@]3(C)C(CC[C@@]4(C)[C@H](c5ccoc5)OC(=O)C5OC543)[C@]21C (stereo partly drawn),-2.36% (inactive)
11,C1=C(CN2CCOCC2)COc2c1cccc2OCC1CNCCO1 (stereo not drawn),2.39% (inactive)
12,C/C=C/C(=O)N(CC)c1ccccc1C,14.6% (inactive) and 5.26% (inactive)
13,O=C(O)Cc1ccc(OCCNC[C@H](O)c2ccccc2)cc1,15.6% (inactive) and 5.18% (inactive)
14,CCc1nc(-c2cccc(C)c2)c(-c2ccnc(NC(=O)c3ccccc3)c2)s1,-91.2% (active)
15,CCC[N+]12C3C[C@H](C4C(O)[C@]5(C[C@@H]41)c1ccccc1N(C)[C@@H]35)[C@H](CC)[C@H]2O (stereo partly drawn),10.9% (inactive)
16,COc1cccc2c1C(=O)c1c(O)c3c(c(O)c1C2=O)C[C@@](O)(C(C)=O)C[C@@H]3OC1CC(N)C(O)C(C)O1 (stereo partly drawn),-89.8% (active)
17,COc1cc2ncn(-c3cc(OCc4ccccc4C(F)(F)F)c(C(N)=O)s3)c2cc1OC,-75.1% (active)
18,CC(=O)c1ccc(NS(C)(=O)=O)c(Oc2ccc(F)cc2F)c1,22.3% (inactive)
19,CC1COC2(CCN(c3nc(=O)c4cc(C(F)(F)F)cc([N+](=O)[O-])c4s3)CC2)O1 (stereo not drawn),301% (inactive)
20,CCCCCCCCCc1ccc(OCCOCCOCCOCCOCCOCCOCCOCCOCCO)cc1,-73.3% (active)
21,OC[C@@H](O)[C@@H](O[C@@H]1O[C@H](CO)[C@H](O)[C@H](O)[C@H]1O)[C@H](O)[C@@H](O)CO,24% (inactive)
22,CC(C)Cc1sc(N)nc1-c1ccc(P(=O)(O)O)o1,7.23% (inactive)
